# Experimental data reported in article PMC7862700, “An all-to-all approach to the identification of sequence-specific readers for epigenetic DNA modifications on cytosine”.
# Tests used:
# Assay in all cases: DAPPL (digital affinity profiling via proximity ligation, sequencing); 10 mM Tris-HCl pH 7.5, 50 mM NaCl, 1 mM DTT, 4% glycerol, room temperature, 30 min; GST-TFs on glutathione beads, 16-mer random dsDNA library, 0.1% formaldehyde crosslink after washing; high values mean tight binding
# [1] = molecular target: T1, FLI1 (Homo sapiens, UniProt Q01543 1-452); settings: protein: recombinant; tags: N-terminal GST; dsDNA, one strand shown
# T1 sequence: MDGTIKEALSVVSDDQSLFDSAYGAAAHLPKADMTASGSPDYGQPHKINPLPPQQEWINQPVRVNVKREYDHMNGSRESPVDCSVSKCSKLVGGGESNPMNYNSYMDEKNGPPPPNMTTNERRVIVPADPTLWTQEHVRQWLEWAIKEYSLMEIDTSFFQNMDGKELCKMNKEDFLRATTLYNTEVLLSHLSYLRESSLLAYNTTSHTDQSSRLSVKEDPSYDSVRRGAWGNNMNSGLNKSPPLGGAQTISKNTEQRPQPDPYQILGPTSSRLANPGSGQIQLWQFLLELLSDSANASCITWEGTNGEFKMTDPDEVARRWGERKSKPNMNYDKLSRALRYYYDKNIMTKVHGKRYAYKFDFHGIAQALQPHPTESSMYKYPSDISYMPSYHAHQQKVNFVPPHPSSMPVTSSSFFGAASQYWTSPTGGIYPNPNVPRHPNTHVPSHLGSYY
# Outline: (§1)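 Human transcription factors were made in yeast as GST fusions, captured on glutathione beads and barcoded with DNA. With a tag-only sample included, the pool was incubated with 200 nmole of a random double-stranded 16-mer DNA library in Tris/NaCl/DTT/glycerol buffer at room temperature for 30 min, then crosslinked with 0.1% formaldehyde after washing, ligated by proximity, amplified and sequenced. For binding signal, each hexamer's read frequency for a factor is divided by its frequency for the tag-only sample.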
# [2] = molecular target: T2, ELK1 (Homo sapiens, UniProt P19419 1-428); settings: protein: recombinant; tags: N-terminal GST; dsDNA, one strand shown
# T2 sequence: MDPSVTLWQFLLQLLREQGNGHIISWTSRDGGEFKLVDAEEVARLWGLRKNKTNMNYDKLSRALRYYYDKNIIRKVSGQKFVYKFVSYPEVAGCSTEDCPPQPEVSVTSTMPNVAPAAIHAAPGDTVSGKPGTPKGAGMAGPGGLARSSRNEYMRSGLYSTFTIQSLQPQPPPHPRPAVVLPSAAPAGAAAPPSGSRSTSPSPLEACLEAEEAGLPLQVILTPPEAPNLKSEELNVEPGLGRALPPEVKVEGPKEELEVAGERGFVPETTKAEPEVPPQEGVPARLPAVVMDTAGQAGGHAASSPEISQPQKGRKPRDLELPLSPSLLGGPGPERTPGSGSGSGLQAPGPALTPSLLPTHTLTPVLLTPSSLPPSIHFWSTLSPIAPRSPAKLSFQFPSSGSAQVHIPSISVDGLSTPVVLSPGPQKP
# Outline: as §1
# [3] = molecular target: T3, GABPA (Homo sapiens, UniProt Q06546 1-454); settings: protein: recombinant; tags: N-terminal GST; dsDNA, one strand shown
# T3 sequence: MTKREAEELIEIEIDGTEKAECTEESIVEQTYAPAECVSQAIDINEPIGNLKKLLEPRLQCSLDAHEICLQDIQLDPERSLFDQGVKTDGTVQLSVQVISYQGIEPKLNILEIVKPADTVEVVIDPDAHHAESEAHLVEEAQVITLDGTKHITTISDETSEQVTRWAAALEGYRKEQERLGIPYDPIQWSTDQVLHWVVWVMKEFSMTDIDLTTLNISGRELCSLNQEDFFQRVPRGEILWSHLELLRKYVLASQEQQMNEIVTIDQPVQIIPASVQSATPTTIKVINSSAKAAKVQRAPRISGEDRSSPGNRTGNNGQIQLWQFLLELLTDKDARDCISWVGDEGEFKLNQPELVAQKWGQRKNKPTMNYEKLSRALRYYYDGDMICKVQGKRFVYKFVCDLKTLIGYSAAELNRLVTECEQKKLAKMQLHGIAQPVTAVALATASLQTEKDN
# Outline: as §1
# [4] = molecular target: T4, ERG (Homo sapiens, UniProt P11308 1-479); settings: protein: recombinant; tags: N-terminal GST; dsDNA, one strand shown
# T4 sequence: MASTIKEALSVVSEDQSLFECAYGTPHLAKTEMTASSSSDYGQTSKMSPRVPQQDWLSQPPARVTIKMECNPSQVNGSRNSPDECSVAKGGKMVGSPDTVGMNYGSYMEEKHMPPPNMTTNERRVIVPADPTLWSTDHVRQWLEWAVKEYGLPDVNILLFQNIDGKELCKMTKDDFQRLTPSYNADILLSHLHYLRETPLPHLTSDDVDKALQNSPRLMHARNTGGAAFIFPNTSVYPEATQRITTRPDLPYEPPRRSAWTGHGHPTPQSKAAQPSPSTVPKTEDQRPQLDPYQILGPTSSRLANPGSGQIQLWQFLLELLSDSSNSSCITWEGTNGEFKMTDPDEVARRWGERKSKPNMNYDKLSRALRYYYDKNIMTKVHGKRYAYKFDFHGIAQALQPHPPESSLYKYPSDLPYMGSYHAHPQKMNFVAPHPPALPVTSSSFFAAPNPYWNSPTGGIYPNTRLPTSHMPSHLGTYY
# Outline: as §1
# [5] = molecular target: ELF1 (Homo sapiens, UniProt P32519 1-619); settings: protein: recombinant; tags: N-terminal GST; dsDNA, one strand shown
# ELF1, sequence (P32519 whole entry): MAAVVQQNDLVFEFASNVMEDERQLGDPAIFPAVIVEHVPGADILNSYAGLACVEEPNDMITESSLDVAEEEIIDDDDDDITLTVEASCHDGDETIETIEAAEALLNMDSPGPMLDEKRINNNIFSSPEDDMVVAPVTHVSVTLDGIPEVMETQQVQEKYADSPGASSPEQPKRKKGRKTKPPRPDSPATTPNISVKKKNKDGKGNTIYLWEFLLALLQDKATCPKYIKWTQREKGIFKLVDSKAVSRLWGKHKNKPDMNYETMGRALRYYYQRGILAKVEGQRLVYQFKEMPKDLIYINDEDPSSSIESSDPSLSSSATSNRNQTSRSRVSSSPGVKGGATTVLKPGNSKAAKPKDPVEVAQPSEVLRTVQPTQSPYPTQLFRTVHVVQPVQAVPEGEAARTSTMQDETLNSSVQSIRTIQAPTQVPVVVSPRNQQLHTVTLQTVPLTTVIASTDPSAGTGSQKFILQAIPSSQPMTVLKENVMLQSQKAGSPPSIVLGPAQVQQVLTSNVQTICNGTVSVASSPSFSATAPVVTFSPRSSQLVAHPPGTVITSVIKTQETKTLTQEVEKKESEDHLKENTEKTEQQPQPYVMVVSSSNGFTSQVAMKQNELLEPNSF
# Outline: as §1
# [6] = molecular target: T5, EHF (Homo sapiens, UniProt Q9NZC4 1-300); settings: protein: recombinant; tags: N-terminal GST; dsDNA, one strand shown
# T5 sequence: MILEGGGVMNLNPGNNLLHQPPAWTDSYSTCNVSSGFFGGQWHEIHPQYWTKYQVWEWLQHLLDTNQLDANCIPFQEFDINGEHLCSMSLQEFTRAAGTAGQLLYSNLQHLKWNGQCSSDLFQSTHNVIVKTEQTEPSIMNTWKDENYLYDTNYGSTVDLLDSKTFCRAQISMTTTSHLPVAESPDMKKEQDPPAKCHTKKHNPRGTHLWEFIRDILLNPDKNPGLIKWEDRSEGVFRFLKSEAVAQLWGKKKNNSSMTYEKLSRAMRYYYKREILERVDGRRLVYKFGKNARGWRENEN
# Outline: as §1
# [7] = molecular target: SPI1 (Homo sapiens, UniProt P17947 1-270); settings: protein: recombinant; tags: N-terminal GST; dsDNA, one strand shown
# Outline: as §1
# [8] = molecular target: SPIB (Homo sapiens, UniProt Q01892 1-262); settings: protein: recombinant; tags: N-terminal GST; dsDNA, one strand shown
# SPIB, sequence (Q01892 whole entry): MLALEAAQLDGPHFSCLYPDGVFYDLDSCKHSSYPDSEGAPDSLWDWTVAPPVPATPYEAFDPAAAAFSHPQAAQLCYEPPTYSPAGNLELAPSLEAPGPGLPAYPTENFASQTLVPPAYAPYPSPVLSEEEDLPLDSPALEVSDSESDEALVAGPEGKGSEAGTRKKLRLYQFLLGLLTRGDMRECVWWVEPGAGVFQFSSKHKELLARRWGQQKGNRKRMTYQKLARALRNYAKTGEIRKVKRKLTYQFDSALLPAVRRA
# Outline: as §1
# [9] = molecular target: T6, ELK3 (Homo sapiens, UniProt P41970 1-407); settings: protein: recombinant; tags: N-terminal GST; dsDNA, one strand shown
# T6 sequence: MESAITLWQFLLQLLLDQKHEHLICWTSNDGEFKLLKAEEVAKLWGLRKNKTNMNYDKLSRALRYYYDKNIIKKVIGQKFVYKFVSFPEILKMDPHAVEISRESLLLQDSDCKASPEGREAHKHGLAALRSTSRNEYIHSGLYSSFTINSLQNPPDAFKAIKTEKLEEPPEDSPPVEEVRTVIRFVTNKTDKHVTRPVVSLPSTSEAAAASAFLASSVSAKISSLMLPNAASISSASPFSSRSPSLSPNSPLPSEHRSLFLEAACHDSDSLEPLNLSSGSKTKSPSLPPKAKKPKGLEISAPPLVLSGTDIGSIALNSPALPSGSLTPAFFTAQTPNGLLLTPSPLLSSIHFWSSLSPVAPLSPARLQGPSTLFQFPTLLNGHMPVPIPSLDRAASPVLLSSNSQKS
# Outline: as §1
# [10] = molecular target: T7, FEV (Homo sapiens, UniProt Q99581 1-238); settings: protein: recombinant; tags: N-terminal GST; dsDNA, one strand shown
# T7 sequence: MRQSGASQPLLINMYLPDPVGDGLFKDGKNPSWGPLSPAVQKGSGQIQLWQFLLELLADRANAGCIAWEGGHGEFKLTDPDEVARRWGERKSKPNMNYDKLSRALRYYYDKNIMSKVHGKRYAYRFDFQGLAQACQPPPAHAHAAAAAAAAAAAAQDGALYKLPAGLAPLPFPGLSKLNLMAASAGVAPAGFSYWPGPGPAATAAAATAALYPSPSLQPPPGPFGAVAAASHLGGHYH
# Outline: as §1
# [11] = molecular target: ETV5 (Homo sapiens, UniProt P41161 1-510); settings: protein: recombinant; tags: N-terminal GST; dsDNA, one strand shown
# ETV5, sequence (P41161 whole entry): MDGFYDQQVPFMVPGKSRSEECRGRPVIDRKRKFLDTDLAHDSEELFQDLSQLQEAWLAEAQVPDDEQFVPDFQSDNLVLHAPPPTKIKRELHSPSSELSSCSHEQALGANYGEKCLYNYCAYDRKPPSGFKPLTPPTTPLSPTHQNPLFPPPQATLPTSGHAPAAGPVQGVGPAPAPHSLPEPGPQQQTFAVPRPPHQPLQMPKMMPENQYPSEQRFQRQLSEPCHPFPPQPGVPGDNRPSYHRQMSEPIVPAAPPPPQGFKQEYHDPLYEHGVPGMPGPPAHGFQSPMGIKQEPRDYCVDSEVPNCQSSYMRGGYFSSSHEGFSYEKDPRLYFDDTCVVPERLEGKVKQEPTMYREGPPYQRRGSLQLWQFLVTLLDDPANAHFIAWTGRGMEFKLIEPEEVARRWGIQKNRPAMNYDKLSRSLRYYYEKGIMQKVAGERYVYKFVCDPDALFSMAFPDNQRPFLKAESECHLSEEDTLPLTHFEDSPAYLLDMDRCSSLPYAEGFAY
# Outline: as §1
# [12] = molecular target: HSF1 (Homo sapiens, UniProt Q00613 1-529); settings: protein: recombinant; tags: N-terminal GST; chain copies: 3; dsDNA, one strand shown
# HSF1, sequence (Q00613 whole entry): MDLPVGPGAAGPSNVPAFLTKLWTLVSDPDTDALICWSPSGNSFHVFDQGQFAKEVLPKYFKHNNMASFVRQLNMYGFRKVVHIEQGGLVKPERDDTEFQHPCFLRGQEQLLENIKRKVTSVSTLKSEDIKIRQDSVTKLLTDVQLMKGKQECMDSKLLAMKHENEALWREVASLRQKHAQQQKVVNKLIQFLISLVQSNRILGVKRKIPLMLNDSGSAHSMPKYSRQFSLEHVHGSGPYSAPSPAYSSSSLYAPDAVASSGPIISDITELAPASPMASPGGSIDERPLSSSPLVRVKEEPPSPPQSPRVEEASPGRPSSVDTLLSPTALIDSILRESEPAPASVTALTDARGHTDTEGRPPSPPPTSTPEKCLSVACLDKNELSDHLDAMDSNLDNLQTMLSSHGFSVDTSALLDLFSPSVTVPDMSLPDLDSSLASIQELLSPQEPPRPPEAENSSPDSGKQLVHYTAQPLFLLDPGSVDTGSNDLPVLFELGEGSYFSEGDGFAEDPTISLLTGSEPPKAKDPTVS
# Outline: as §1
# [13] = molecular target: T8, SPIC (Homo sapiens, UniProt Q8N5J4 1-248); settings: protein: recombinant; tags: N-terminal GST; dsDNA, one strand shown
# T8 sequence: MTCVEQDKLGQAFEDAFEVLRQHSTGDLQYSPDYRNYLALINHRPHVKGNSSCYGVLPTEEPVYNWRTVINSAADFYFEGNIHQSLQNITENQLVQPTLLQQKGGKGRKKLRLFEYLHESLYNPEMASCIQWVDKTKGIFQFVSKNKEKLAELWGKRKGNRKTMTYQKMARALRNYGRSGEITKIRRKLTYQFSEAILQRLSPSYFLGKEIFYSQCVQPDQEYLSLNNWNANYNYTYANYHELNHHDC
# Outline: as §1
# [14] = molecular target: ELF4 (Homo sapiens, UniProt Q99607 1-663); settings: protein: recombinant; tags: N-terminal GST; dsDNA, one strand shown
# ELF4, sequence (Q99607 whole entry): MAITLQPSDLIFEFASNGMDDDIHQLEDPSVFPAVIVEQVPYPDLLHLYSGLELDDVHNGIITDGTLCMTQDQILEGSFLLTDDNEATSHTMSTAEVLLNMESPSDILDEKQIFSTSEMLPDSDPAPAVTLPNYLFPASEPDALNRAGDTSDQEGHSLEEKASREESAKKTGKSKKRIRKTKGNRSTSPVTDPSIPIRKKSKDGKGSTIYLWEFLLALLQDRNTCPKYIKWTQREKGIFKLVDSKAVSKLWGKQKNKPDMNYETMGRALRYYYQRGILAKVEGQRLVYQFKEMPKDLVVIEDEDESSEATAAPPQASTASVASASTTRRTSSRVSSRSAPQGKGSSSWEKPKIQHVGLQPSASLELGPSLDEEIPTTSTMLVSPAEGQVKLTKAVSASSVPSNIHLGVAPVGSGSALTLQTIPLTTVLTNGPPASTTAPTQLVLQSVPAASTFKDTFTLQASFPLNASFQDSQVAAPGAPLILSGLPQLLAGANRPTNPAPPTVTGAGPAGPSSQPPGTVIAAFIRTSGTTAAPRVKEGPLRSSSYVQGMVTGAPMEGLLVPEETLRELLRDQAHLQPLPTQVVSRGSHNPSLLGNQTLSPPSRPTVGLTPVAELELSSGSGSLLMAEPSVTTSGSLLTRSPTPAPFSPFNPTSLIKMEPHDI
# Outline: as §1
# [15] = molecular target: T9, ELK4 (Homo sapiens, UniProt P28324-2 1-405); settings: protein: recombinant; tags: N-terminal GST; dsDNA, one strand shown
# T9 sequence: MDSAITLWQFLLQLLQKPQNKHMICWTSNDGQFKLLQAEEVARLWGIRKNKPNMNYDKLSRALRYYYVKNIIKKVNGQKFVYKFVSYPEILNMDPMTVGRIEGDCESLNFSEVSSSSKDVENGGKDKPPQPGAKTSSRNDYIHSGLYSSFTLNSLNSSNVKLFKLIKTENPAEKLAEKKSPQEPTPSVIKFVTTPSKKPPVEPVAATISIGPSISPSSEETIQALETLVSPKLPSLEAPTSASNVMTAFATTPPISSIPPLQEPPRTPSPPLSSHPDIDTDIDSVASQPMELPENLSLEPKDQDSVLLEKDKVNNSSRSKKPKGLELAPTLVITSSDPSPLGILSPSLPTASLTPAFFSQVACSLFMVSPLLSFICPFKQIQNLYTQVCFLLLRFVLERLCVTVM
# Outline: as §1
# [16] = molecular target: T10, ETV2 (Homo sapiens, UniProt O00321 1-342); settings: protein: recombinant; tags: N-terminal GST; dsDNA, one strand shown
# T10 sequence: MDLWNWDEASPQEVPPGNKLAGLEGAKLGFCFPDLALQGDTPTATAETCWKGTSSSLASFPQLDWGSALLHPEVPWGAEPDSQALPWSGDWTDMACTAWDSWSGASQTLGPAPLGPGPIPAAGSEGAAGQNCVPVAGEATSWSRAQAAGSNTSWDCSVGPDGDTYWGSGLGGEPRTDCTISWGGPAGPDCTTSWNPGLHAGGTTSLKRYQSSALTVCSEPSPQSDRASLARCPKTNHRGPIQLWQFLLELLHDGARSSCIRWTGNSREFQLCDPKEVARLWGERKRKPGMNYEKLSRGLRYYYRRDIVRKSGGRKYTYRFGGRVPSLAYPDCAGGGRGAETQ
# Outline: as §1
# [17] = molecular target: T11, ELF3 (Homo sapiens, UniProt P78545 1-371); settings: protein: recombinant; tags: N-terminal GST; dsDNA, one strand shown
# T11 sequence: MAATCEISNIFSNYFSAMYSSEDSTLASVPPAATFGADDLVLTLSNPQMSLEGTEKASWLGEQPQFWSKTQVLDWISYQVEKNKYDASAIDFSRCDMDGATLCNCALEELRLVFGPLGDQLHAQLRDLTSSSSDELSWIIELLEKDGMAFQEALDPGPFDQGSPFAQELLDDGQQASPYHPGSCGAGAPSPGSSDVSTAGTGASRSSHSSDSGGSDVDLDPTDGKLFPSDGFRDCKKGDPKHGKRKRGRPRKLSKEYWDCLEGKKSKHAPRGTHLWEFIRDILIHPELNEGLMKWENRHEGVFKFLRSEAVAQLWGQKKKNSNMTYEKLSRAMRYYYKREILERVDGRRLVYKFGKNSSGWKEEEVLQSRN
# Outline: as §1
# [18] = molecular target: CRX (Homo sapiens, UniProt O43186 1-299); settings: protein: recombinant; tags: N-terminal GST; dsDNA, one strand shown
# CRX, sequence (O43186 whole entry): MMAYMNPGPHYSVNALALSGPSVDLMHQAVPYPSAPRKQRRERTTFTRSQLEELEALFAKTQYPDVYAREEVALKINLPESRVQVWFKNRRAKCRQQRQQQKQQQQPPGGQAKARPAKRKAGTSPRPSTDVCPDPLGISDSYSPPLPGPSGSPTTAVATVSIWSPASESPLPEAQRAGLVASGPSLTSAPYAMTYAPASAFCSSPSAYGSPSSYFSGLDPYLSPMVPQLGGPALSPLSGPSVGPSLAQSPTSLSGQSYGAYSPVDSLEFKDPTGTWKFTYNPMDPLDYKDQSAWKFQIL
# Outline: as §1
# [19] = molecular target: ETV1 (Homo sapiens, UniProt P50549 1-477); settings: protein: recombinant; tags: N-terminal GST; dsDNA, one strand shown
# ETV1, sequence (P50549 whole entry): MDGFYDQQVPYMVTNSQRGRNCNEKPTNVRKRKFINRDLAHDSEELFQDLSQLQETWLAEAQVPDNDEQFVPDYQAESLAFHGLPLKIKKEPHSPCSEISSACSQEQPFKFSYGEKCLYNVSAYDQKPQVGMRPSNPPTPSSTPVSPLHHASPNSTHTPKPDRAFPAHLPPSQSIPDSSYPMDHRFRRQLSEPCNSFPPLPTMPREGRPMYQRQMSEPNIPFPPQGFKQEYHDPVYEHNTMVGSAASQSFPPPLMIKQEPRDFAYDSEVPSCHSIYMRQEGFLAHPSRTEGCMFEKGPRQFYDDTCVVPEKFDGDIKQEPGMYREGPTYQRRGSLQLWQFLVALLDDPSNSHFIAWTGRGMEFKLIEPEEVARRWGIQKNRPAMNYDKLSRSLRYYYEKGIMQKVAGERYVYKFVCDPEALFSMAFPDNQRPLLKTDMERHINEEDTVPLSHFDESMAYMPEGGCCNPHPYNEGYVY
# Outline: as §1
sequence,measurement,setting,value
TTTCCC,binding signal,[1],"1.65 fold enrichment (6-mer frequency, TF over GST control)"
same,binding signal,[2],"1.69 fold enrichment (6-mer frequency, TF over GST control)"
same,binding signal,[3],"1.76 fold enrichment (6-mer frequency, TF over GST control)"
same,binding signal,[4],"1.88 fold enrichment (6-mer frequency, TF over GST control)"
same,binding signal,[5],"1.61 fold enrichment (6-mer frequency, TF over GST control)"
same,binding signal,[6],"1.69 fold enrichment (6-mer frequency, TF over GST control)"
same,binding signal,[7],"1.69 fold enrichment (6-mer frequency, TF over GST control)"
same,binding signal,[8],"1.81 fold enrichment (6-mer frequency, TF over GST control)"
same,binding signal,[9],"1.75 fold enrichment (6-mer frequency, TF over GST control)"
same,binding signal,[10],"1.61 fold enrichment (6-mer frequency, TF over GST control)"
same,binding signal,[11],"1.93 fold enrichment (6-mer frequency, TF over GST control)"
same,binding signal,[12],"1.57 fold enrichment (6-mer frequency, TF over GST control)"
same,binding signal,[13],"1.87 fold enrichment (6-mer frequency, TF over GST control)"
same,binding signal,[14],"1.77 fold enrichment (6-mer frequency, TF over GST control)"
same,binding signal,[15],"1.47 fold enrichment (6-mer frequency, TF over GST control)"
same,binding signal,[16],"1.58 fold enrichment (6-mer frequency, TF over GST control)"
same,binding signal,[17],"1.43 fold enrichment (6-mer frequency, TF over GST control)"
same,binding signal,[18],"1.43 fold enrichment (6-mer frequency, TF over GST control)"
same,binding signal,[19],"1.6 fold enrichment (6-mer frequency, TF over GST control)"
